Cruzain noTriton: cruzain (T. cruzi) inhibition without detergent; P25779; purified cruzain, Z-FR-AMC fluorescence, no detergent; Potency, µM, without a hit: max response, negative = inhibition, usual class: inhibitors; 200,000 compounds, 2.3% hits;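 further: plate controls were enzyme without inhibitor for no effect and buffer without enzyme for full effect; nearly all actives have a fitted effect of over 40% in size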
Target sequence (P25779 123-467 limits assumed): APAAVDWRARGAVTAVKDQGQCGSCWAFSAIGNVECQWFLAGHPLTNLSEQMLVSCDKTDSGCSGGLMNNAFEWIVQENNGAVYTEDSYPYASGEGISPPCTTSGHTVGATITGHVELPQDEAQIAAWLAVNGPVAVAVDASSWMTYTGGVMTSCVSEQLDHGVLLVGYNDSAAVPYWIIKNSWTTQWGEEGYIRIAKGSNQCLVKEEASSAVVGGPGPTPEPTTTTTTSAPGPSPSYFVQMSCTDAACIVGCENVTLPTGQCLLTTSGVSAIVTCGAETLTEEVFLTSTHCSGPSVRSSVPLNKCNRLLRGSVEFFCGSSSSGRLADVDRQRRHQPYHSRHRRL
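Purified cruzain at 1.5 nM, pre-incubated 15 min with compound at room temperature in 100 mM sodium acetate pH 5.5, 5 mM DTT, 0.00005% Triton X-100. Reaction started with 2 uM Z-FR-AMC; AMC fluorescence increase over 60 s gives rate.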
Cruzain inh Det: blocks cruzain activity in presence of Triton detergent | purified cruzain, Z-FR-AMC fluorescence, 0.01% Triton | Potency, µM, inactives show max response, negative = inhibition, actives largely listed as inhibitors | 200,000 compounds, 0.43% hits;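 further: plate controls were neutral wells for no effect and buffer without enzyme for full effect; nearly all actives have a fitted effect of over 40% in size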
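Detergent-containing arm of a paired screen for aggregation-based inhibition: 0.01% Triton X-100 present. Cruzain at 1.5 nM cleaved 2 uM Z-FR-AMC at pH 5.5 with 5 mM DTT; AMC fluorescence gain over 60 s measured activity.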
Numbers without * were called inactive; ? = inconclusive; ! = not confirmed by another sample. An excerpt weighted towards active compounds, which were near 2.4% of everything screened. The call rests on the fitted dose curve; in most records, active means well fitted curve in the direction sought with a large enough effect; inconclusive means small, poorly fitted or top-dose-only effect, or another doubt; inactive means no such curve, though single readings can be large; an effect the other way counts as inactive or inconclusive. Potency means the concentration at half of the fitted maximal effect.

SMILES | Cruzain noTriton | Cruzain inh Det
CCOc1ccc(NC(=O)/C=C/c2ccc(OC)cc2)c([N+](=O)[O-])c1 | 3.98µM* | 14.1µM*
O=C(OCc1cc(=O)n2nc(-c3cccs3)sc2n1)c1ccc(F)cc1 | 1.1% | -2.7%
COc1ccccc1N1CCN(S(=O)(=O)c2ccc3c(c2)CCCN3C(C)=O)CC1 | ? | -1.2%
COC(=O)c1ccc(NC(=S)NC(=O)c2cc(-c3ccccc3)nc3ccccc23)cc1 | 10µM* | -1.9%
Cc1cc(NC(=O)c2cnn(-c3ccccc3)c2-n2cccc2)ccc1Br | 4.4% | -0.8%
Cc1cc(NC(=O)CSc2nc3c([nH]c4ccccc43)c(=O)n2-c2ccccc2F)no1 | -17.9% | -4.5%
CC(=O)[C@@H](C)CCO[C@@]1(C)OCC[C@@H]1C | 7.2% | -0.6%
O=C(NCCc1ccccc1)C(=O)NCC(c1ccc2c(c1)OCO2)N1CCOCC1 (configuration not stated) | 12.4% | 0.3%
Cc1ccc(-c2nc3ccccc3[nH]2)cc1NC(=O)COc1ccc(Cl)cc1Cl | 16.5% | -1.1%
O=C(CSc1nc2ccccc2[nH]1)Nc1ccc(F)c(F)c1 | 25.1µM* | -28.7%
CC1=CC(C)(C)Nc2ccc(OC(=O)CCN3C(=O)c4ccccc4C3=O)cc21 | 8.6% | -14.2%
Cc1ccc(-n2nc3ccc(NC(=O)c4ccc5c(c4)OCO5)cc3n2)cc1 | -6.2% | -0.7%
COc1ccc(NS(=O)(=O)c2ccc(NC(=S)NC(=O)c3ccc(Br)cc3)cc2)nn1 | 2.4% | -6.5%
Brc1cc2c(cc1C1Nc3ccccc3C3C=CCC31)OCO2 (configuration not stated) | ? | -2.6%
Cc1cccc(N2CCN(C(=O)Cn3ncc4c3-c3cc(C)ccc3OC4)CC2C)c1 (configuration not stated) | ? | -8.4%
N#Cc1c(-c2ccco2)nc(SCC(=O)Nc2cccc(Cl)c2)[nH]c1=O | 1.4% | -19.5%
COC(=O)c1c(NC(=S)Nc2cc(OC)c(Cl)cc2OC)sc2c1CCCCC2 | 15.8µM* | -1.9%
Cc1ccc(-c2onc(C)c2C)cc1S(=O)(=O)NCc1cccs1 | 0.7% | -6.9%
CCOC(=O)c1ccc(-c2ccc(C3Nc4ccccc4C(=O)N3O)o2)cc1 (configuration not stated) | ? | -15.0%
COc1cc(OC)c(/C=N/NC(N)=S)cc1Br | 0.251µM* | 0.178µM*
C=C(C(C)=O)C(O)c1cccc(Br)c1 (configuration not stated) | 3.8% | 4.5%
O=C(COC(=O)/C=C/c1ccc(Cl)cc1)Nc1ccccc1-c1ccccc1 | 9.7% | -3.9%
CC1=C(\C=C/C(C)=C/C=C\C(C)=C\C(=O)O)C(C)(C)CCC1 | ? | -3.9%
O=C(CSc1nnc(-c2cccc(F)c2)c(-c2cccc(F)c2)n1)NC1CCCCC1 | -9.1% | -1.5%
O=C(Nc1ccc2nn(-c3ccccc3)nc2c1)c1ccc2c(c1)OCCO2 | ? | -7.3%
SMILES | Cruzain noTriton | Cruzain inh Det
Cc1cccc(C(=O)N2CCc3cc(CNC(=O)c4ccnn4C)ccc32)c1 | 4.3% | 0.2%
O=C(Nc1nnc(-c2ccccc2SCc2ccccc2F)s1)Nc1ccccc1F | 3.16µM* | 1.7%
C[C@@]12CC[C@@H]3[C@H](CCC4=CC(=O)CC[C@]43C)[C@@H]1CC[C@@H]2C(=O)COS(=O)(=O)c1ccc(Br)cc1 | 7.3% | 1.3%
COc1ccc(N2CCN(c3oc(/C=C/c4cccc(OC)c4)nc3C#N)CC2)cc1 | 6.1% | 4.3%
Cc1ccc(-c2csc(NC(=O)CCNC(=O)c3ccccc3Cl)n2)cc1 | -8.7% | -7.2%
COc1ccc(-c2[nH]c(-c3ccccc3)nc2SCC(=O)Nc2ccc3c(c2)OCO3)cc1 | ? | -6.9%
COc1cc([C@@H]2Oc3cc([C@H]4Oc5cc(O)cc(O)c5C(=O)[C@H]4O)ccc3O[C@H]2CO)ccc1O | 0.2% | -18.1%
Cc1nn(-c2ccccc2)c2c1C(c1ccc([N+](=O)[O-])cc1)N1C(=N2)C(=O)Nc2ccccc21 (configuration not stated) | -8.5% | -10.1%
O=C(CN1C(=O)c2ccccc2C1=O)Nc1ccc2c(c1)OCO2 | -15.4% | 1.1%
CC1=CC(C)(C)Nc2ccccc21 | 15.8µM*! | 0.1%
CCc1cccc(C)c1NC(=O)c1nc2ccccc2nc1N1CCCCC1 | 7.1% | 0.7%
O=C1O/C(=C\c2ccccc2)c2ccccc21 | -13.0% | -9.8%
CCOC(=O)c1sc(NC(=O)CSc2nc3c(c(=O)n2-c2ccc(C)cc2)SCC3)c(C(=O)OCC)c1C | 6.31µM* | -8.0%
O=C1c2cccc3cccc(c23)C(=O)N1OS(=O)(=O)c1ccccc1 | -0.2% | -13.3%
O=C(CCCn1c(=O)c2cccn2c2ccccc21)Nc1cccc(Cl)c1 | 7.4% | -8.5%
CCOC(=O)c1cccc(NC(=O)CN2C(=O)c3ccccc3Sc3ncccc32)c1 | ? | -8.1%
COc1ccc(N2CCN(S(=O)(=O)c3csc(C(N)=O)c3)CC2)cc1 | 7.4% | 0.6%
Clc1ccc(/C=N/Nc2nnc(Cl)c3ccccc23)cc1 | 25.1µM* | -1.4%
Cc1cccc(NC(=O)Nc2nnc(N(C)Cc3ccccc3)s2)c1 | 4.9% | -7.6%
O=C(NCc1ccc2c(c1)OCO2)O[C@@H]1C(=O)c2cc(Br)ccc2O[C@H]1c1ccc2c(c1)OCO2 | -1.2% | -3.9%
COCCNC(=O)c1ccc(-c2nc(CS(=O)(=O)c3ccccc3)c(C)o2)cc1 | -5.2% | 4.4%
COc1ccc(-c2noc(-c3ccccc3NC(=O)c3cc(OC)c(OC)c(OC)c3)n2)cc1 | 1.2% | -1.5%
Cc1cc(NC(=O)CSc2ncnc3sc4c(c23)CCC(C)C4)no1 (configuration not stated) | 5.01µM* | 4.9%
Cc1ccc2nc(N3CCN(c4cccc(C)c4C)CC3)c3nnnn3c2c1 | 3.98µM*! | -0.9%
CCOCCSc1nc2c(c(-c3cccs3)c1C#N)CC/C2=C/c1cccs1 | 15.8µM* | -5.0%
SMILES | Cruzain noTriton | Cruzain inh Det
COc1ccccc1/C=N/NC(=O)C1=NNC(c2ccccc2)(c2ccccc2)C1 | 15.8µM* | -9.6%
O=C(Nc1sc2c(c1C(=O)NCc1ccccc1)CCCC2)c1cc(=O)c2cc(Cl)ccc2o1 | 1.4% | -0.6%
O=C(N/N=C\c1ccc(-c2ccc([N+](=O)[O-])cc2)o1)c1ccc2c(c1)OCO2 | 7.94µM* | -1.1%
COc1cccc(/C=C/c2nc(C#N)c(N3CCN(C)CC3)o2)c1 | 3.16µM* | 25.1µM*
ON=C1CCCCC1 | -2.2% | 1.5%
O=C(NCc1ccco1)C(Cc1ccccc1)N1C(=O)C2C3C=CC(C3)C2C1=O (configuration not stated) | -29.9% | 25.1µM*
CCOc1ccccc1C(=O)Nc1cc(-c2ccc(C)cc2)no1 | -26.8% | -2.5%
CCn1c(-c2ccc(-c3ccccc3)cc2)c[nH]c1=S | 10µM* | 4.6%
CCOC(=O)c1sc(NCc2ccco2)c(-c2nc3ccccc3s2)c1N | ? | -5.7%
Cc1ccc(-c2nc(-c3cc4cccc(OCc5cccc(F)c5)c4oc3=O)no2)cc1 | -3.0% | -7.3%
COc1cccc(OC)c1-c1nn2c(-c3cc(-c4ccccc4)n[nH]3)nnc2s1 | 20µM* | 1.78µM*
NC(=S)N/N=C/c1cc([N+](=O)[O-])ccc1OCCOc1ccccc1 | 0.159µM* | 0.251µM*
CCOc1ccc(NC(=O)C2CCCN(S(=O)(=O)c3cccc4nonc34)C2)cc1 (configuration not stated) | -0.6% | -1.4%
O=C(NCc1ccc(-c2nc3ccccc3s2)cc1)c1ccc(Br)o1 | ? | 1.3%
Cc1cc(C)c2c(c1)NC(c1cc3c(cc1Br)OCO3)C1CC=CC21 (configuration not stated) | 20µM* | -2.5%

Compound activity from PubChem BioAssay.
